One test concerns CRL-7250. The test is described as follows: Cytotoxic Profiling of Annotated Libraries Using Quantitative High-Throughput Screening (AID 1296008). Note: nearly all actives have a fitted effect of over 60% in size. To be noted: Five cell lines viability, CellTiter-Glo ATP luminescence, 48-72 h; max response: hits give low values. The method in brief: (§1)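 Compounds were pin-transferred onto cells and incubated 48 or 72 hr at 37 degree Celsius, 95% humidity. CellTiter-Glo was added, plates sat 10 min at room temperature, then ATP-coupled luminescence was imaged as the viability read-out.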
On the technique in general: In ATP-based viability assays light output follows the ATP content of the culture.

In another test the test system is HEK293. The test is described as above. To be noted: Five cell lines viability, CellTiter-Glo ATP luminescence, 48-72 h; max response: hits give low values. Summed up:
as §1

Test [1] deals with HaCat. Described as above. Particulars: Five cell lines viability, CellTiter-Glo ATP luminescence, 48-72 h; max response: hits give low values. The method in brief:
as §1

A further test deals with KB-3-1. Described as above. Particulars: Five cell lines viability, CellTiter-Glo ATP luminescence, 48-72 h; max response: hits give low values. Summed up:
as §1

The test system of test [2] is NIH3T3. The test is described as above. Particulars: Five cell lines viability, CellTiter-Glo ATP luminescence, 48-72 h; max response: hits give low values. Summed up:
as §1

Test [3] deals with HACAT. The test is described as follows: qHTS assay to identify novel small-molecules to repurpose for Merkel cell carcinoma treatment (AID 1296009). Note: nearly all actives have a fitted effect of over 60% in size. Particulars: MCC and control cell lines, CellTiter-Glo viability, 72 h; at 44.8 µM (top of the series) unless noted. The method in brief:
(§2)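 Viability readout: ATP luminescence (CellTiter-Glo) after 72 hr drug exposure at 37 degree celsius. Dose-response format was 8 points for NPC and 11 points for MIPE; data normalized to in-plate controls.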

For a further test, the system named is MCC-13. The test is described as above. To be noted: MCC and control cell lines, CellTiter-Glo viability, 72 h; series mostly up to 46 µM. The method in brief:
as §2

The next test relates to MCC-26. The description is as above. To be noted: MCC and control cell lines, CellTiter-Glo viability, 72 h; series mostly up to 46 µM. Summed up: as §2
Another test relates to MKL-1. Described as above. To be noted: MCC and control cell lines, CellTiter-Glo viability, 72 h; series mostly up to 46 µM. The method in brief: as §2
The subject of the next test is MKL-2. Described as above. Particulars: MCC and control cell lines, CellTiter-Glo viability, 72 h; series mostly up to 46 µM. The method in brief:
as §2

A further test has as its system UISO. The description is as above. To be noted: MCC and control cell lines, CellTiter-Glo viability, 72 h; series mostly up to 46 µM. Summed up:
as §2

In the next test the test system is HEK293T. The test is described as above. To be noted: MCC and control cell lines, CellTiter-Glo viability, 72 h; series mostly up to 44.8 µM. Summed up: as §2
Test [4] concerns NIH3T3. The description is as above. Particulars: MCC and control cell lines, CellTiter-Glo viability, 72 h; at 44.8 µM (top of the series) unless noted. Summed up:
as §2

The subject of another test is WaGa. The test is described as above. Particulars: MCC and control cell lines, CellTiter-Glo viability, 72 h; series mostly up to 46 µM. The method in brief: as §2
The next test relates to HeLa. The test is described as follows: Primary qHTS to identify gynecologic anti-cancer compounds using libraries of approved drugs and bioactive compounds (AID 1345084). Note: nearly all actives have a fitted effect of over 55% in size. Particulars: Gynecologic cancer cell panel viability, ATPlite luminescence, 48 h; series mostly up to 57.5 µM. Summed up:
(§3)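 ATP-based viability (ATPlite), 1,000 cells/well, 16 h pre-incubation, 48 h compound at 37 C, 5% CO2, 15 min RT before read.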
Background: Quantitative high-throughput screening tests each substance at several concentrations.

The next test relates to C33A. The description is as above. Particulars: Gynecologic cancer cell panel viability, ATPlite luminescence, 48 h; series mostly up to 57.5 µM. Summed up: as §3
The test system of another test is CASKI. The test is described as above. To be noted: Gynecologic cancer cell panel viability, ATPlite luminescence, 48 h; series mostly up to 57.5 µM. The method in brief:
as §3

For a further test, the system named is Es-2. The description is as above. To be noted: Gynecologic cancer cell panel viability, ATPlite luminescence, 48 h; series mostly up to 57.5 µM. Summed up: as §3

Values joined by “and” are separate entries in the source; they are usually repeats but may differ in a detail not shown here. Equal values may be shown once. Inconclusive results are not listed. Unmarked numbers belong to inactive results. Active and inactive are the calls of the source. Calls come from the whole dose curve; as a rule, active = well fitted curve in the direction sought with a large enough effect; inconclusive = small, poorly fitted or top-dose-only effect, or another doubt; inactive = no such curve, though single readings can be large; an effect the other way counts as inactive or inconclusive.

Drawing on PubChem BioAssay (NCATS), this text covers max response, outcome and Potency for 13 compounds.
% is set by controls: 0 for no effect and ±100 for the full control effect; potency is the fitted concentration of half-maximal effect.

Regarding `Cc1cc(-c2nnc3n2CCCCC3)c(C)n1-c1ccccc1`, the max response in the test on CRL-7250 is -6.3%; with HEK293 it was -6.24%; in the test with KB-3-1, -0.0627%; with NIH3T3 [2] it was 1.52%. Moreover, the outcome in the test with HaCat [1] and with HACAT [3] was inactive. The Potency result in the test on MCC-13, in the test with MCC-26, with MKL-1 and in the test on UISO was “inactive” throughout. Moreover, the Potency in the test on MKL-2 is 20.9 µM (active).
Turning to `Nc1nc(=O)n([C@H]2CSC(CO)O2)cc1F` (stereo partly specified), the values for the max response in the test on CRL-7250 and in the test with KB-3-1 were -8.43% and 9.64%, respectively. The result in the test with HEK293, in the test with HaCat [1], in the test on NIH3T3 [2], in the test with HACAT [3] and in the test on NIH3T3 [4] was inactive. For the same compound, the Potency entry in the test on HEK293T, in the test with MCC-13, with MCC-26, with MKL-1, in the test with MKL-2 and in the test with UISO was “inactive” in each case. In addition, the Potency result in the test on WaGa is “inactive”.
Turning to `Nc1ccn(C[C@@H](CO)OCP(=O)(O)O)c(=O)n1`, the max response with CRL-7250 was 3.98%; in the test with HEK293 it was -0.164%; with NIH3T3 [2], 0.667%. The result with HaCat [1] and in the test on KB-3-1 was inactive. Besides, the outcome in the test with HACAT [3] is “inactive [at 17.4 µM]”. Also, the Potency entry with MCC-13, in the test on MCC-26, with MKL-1, in the test with MKL-2, in the test with UISO and with WaGa was “inactive” in each case.
In the case of `COc1cc(CCc2cc(NC(=O)c3ccc(N4C[C@@H](C)N[C@@H](C)C4)cc3)n[nH]2)cc(OC)c1`, the Potency with CRL-7250 was 4.69 µM (active) and 8.2 µM (active); in the test with HEK293, 2.96 µM (active); with KB-3-1, 9.35 µM (active); with NIH3T3 [2], 10.5 µM (active); with HEK293T, 14.6 µM (active); with UISO, 23.5 µM (active). Moreover, the Potency with HeLa was 25.1 µM (active). The outcome with HaCat [1] and with HACAT [3] was inactive. The Potency entry in the test on MCC-13, with MKL-2 and with WaGa was “inactive” each time.
Take `CCCc1nc(C(C)(C)O)c(C(=O)O)n1Cc1ccc(-c2ccccc2-c2nn[nH]n2)cc1`: the compound was called inactive in the test with CRL-7250, with HEK293, in the test on HaCat [1], in the test on NIH3T3 [2], in the test on HACAT [3] and in the test on NIH3T3 [4]. The max response with KB-3-1 is 0.595%. The Potency entry in the test with HEK293T, in the test with MCC-13, with MCC-26, in the test with MKL-1, with MKL-2 and in the test with UISO was “inactive” throughout. Moreover, the Potency result with WaGa was “inactive”.
As for `O=C(Nc1ccc(Oc2ccnc3[nH]ccc23)c(F)c1)c1cccn(-c2ccc(F)cc2)c1=O`, the max response with CRL-7250 was -4.56%; with HEK293, 2.79%; with HaCat [1], 2.4%. Further, the call in the test on HaCat [1], with KB-3-1, in the test with NIH3T3 [2], in the test with HACAT [3] and in the test with NIH3T3 [4] was inactive. In addition, the Potency result with MCC-13, in the test with MCC-26, with MKL-1, in the test on MKL-2, in the test on UISO and in the test with WaGa was “inactive” throughout. Besides, the Potency result in the test on C33A, with CASKI, with Es-2 and with HeLa was “inactive” throughout.
For `CC(Oc1ccc(O)cc1)(P(=O)(O)O)P(=O)(O)O`, the max response in the test with CRL-7250 is 3.19%; with KB-3-1 it was -8.06%; in the test on NIH3T3 [2] it was -5.52%. Besides, the compound was called inactive in the test with HEK293, with HaCat [1] and with HACAT [3]. Moreover, the Potency entry with HEK293T, in the test on MCC-13, in the test on MCC-26, in the test on MKL-1, with MKL-2 and with UISO was “inactive” in each case. The Potency entry in the test on WaGa is “inactive”.
For the compound `CC(=O)C1=C(O)C=C2Oc3c(C(C)=O)c(O)c(C)c(O)c3C2(C)C1=O` (stereo unspecified), the compound was called inactive in the test with CRL-7250, with HEK293, in the test with HaCat [1], in the test with KB-3-1, in the test with NIH3T3 [2] and with HACAT [3]. Also, the outcome in the test on NIH3T3 [4] was inactive. Moreover, the Potency entry with HEK293T, in the test with MCC-13, in the test on MCC-26, in the test with MKL-1, in the test with MKL-2 and in the test on UISO was “inactive” throughout. In addition, the Potency result in the test on WaGa is “inactive”.
With `O=C(NNC(=O)c1ccc(CNS(=O)(=O)c2ccc(F)c(Cl)c2)cc1)c1ccccc1`, the call in the test with CRL-7250, in the test with HaCat [1], in the test on NIH3T3 [2], with HACAT [3] and in the test on NIH3T3 [4] was inactive. The results for the max response in the test with HEK293 and with KB-3-1 were 4.45% and 0.725%, respectively. Besides, the Potency entry in the test with MCC-13, with MCC-26, with MKL-1, in the test on MKL-2, in the test with UISO and with WaGa was “inactive” in each case.
Turning to `C[C@H](CCC(=O)O)[C@H]1CC[C@H]2[C@@H]3[C@H](O)C[C@@H]4C[C@H](O)CC[C@]4(C)[C@@H]3CC[C@]12C`, the figures for the max response in the test with CRL-7250, in the test with HEK293 and in the test on KB-3-1 were 2.36%, -7.11% and 1.89%, respectively. The call in the test with HaCat [1], in the test with NIH3T3 [2], in the test with HACAT [3] and in the test on NIH3T3 [4] was inactive. Besides, the Potency entry in the test on MCC-13, in the test on MCC-26, in the test on MKL-1, with MKL-2, with UISO and in the test with WaGa was “inactive” in each case.
As to `c1coc(CNc2ncnc3nc[nH]c23)c1`, the result in the test on CRL-7250, in the test on HEK293, in the test with HaCat [1] and with HACAT [3] was inactive. In addition, the max response with KB-3-1 is -3.01%; in the test on NIH3T3 [2], 0.142%. Besides, the Potency entry in the test on HEK293T, in the test with MCC-13, in the test with MKL-1, in the test on MKL-2, in the test on UISO and in the test on WaGa was “inactive” in each case.
Take `O=C(C[C@@H]1CC=CCCC(=O)O[C@H](c2ccccc2)CNC1=O)NCc1ccc(Cl)cc1`: the result with CRL-7250, in the test with HaCat [1], in the test on KB-3-1 and with HACAT [3] was inactive. In addition, the max response in the test on HEK293 was -3.28%; with NIH3T3 [2], -2.63%. In addition, the Potency result in the test with MCC-13, with MCC-26, in the test on MKL-1, in the test on MKL-2, with UISO and in the test on WaGa was “inactive” in each case.
On to `C[C@]12C=CC(=O)N[C@@H]1CC[C@H]1[C@H]3CC[C@@H](C(=O)Nc4cc(C(F)(F)F)ccc4C(F)(F)F)[C@@]3(C)CC[C@@H]12`, for which the max response in the test with CRL-7250 is -6.18%; in the test with HEK293 it was -11%; with KB-3-1 it was -3.32%. In addition, the outcome in the test on HaCat [1], in the test on NIH3T3 [2], in the test on HACAT [3] and in the test with NIH3T3 [4] was inactive. The Potency entry in the test with MCC-13, in the test on MCC-26, in the test on MKL-1, in the test with MKL-2, in the test with UISO and in the test with WaGa was “inactive” throughout.
